According to PMC11006913:

Key:
Experiment in all cases: PBM; 200 nM protein, PBS
Details in all cases: dsDNA, one strand shown
[1] = molecular target: HOXC9 (Homo sapiens, UniProt P31274 178-260, K195R)
[2] = molecular target: HOXC9 (Homo sapiens, UniProt P31274 178-260)
[3] = molecular target: HOXC9 (Homo sapiens, UniProt P31274 178-260, R193K)
[4] = molecular target: HOXC9 (Homo sapiens, UniProt P31274 178-260, R222W)
[5] = molecular target: PROP1 (Homo sapiens, UniProt O75360 56-141)
[6] = molecular target: PROP1 (Homo sapiens, UniProt O75360 56-141, R99H)
[7] = molecular target: PROP1 (Homo sapiens, UniProt O75360 56-141, F88S)
Sequence of PROP1 (Homo sapiens, UniProt O75360 56-141, F88S) (O75360 56-141 F88S): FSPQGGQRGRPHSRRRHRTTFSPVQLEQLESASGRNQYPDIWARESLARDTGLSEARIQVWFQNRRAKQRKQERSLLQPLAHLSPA

Sequence of HOXC9 (Homo sapiens, UniProt P31274 178-260, K195R) (P31274 178-260 K195R): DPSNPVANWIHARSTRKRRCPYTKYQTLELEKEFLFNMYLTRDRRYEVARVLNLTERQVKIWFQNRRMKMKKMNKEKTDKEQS
Sequence of HOXC9 (Homo sapiens, UniProt P31274 178-260, R193K) (P31274 178-260 R193K): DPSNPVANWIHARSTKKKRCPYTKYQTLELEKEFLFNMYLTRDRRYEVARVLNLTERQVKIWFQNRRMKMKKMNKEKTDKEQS
Sequence of HOXC9 (Homo sapiens, UniProt P31274 178-260, R222W) (P31274 178-260 R222W): as the sequence (P31274 178-260 R193K) above, with K16R, R45W counted along it
Sequence of HOXC9 (Homo sapiens, UniProt P31274 178-260) (P31274 178-260): as the sequence (P31274 178-260 R193K) above, with K16R counted along it
Sequence of PROP1 (Homo sapiens, UniProt O75360 56-141) (O75360 56-141): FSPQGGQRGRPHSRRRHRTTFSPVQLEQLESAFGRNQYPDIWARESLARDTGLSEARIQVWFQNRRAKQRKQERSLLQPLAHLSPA
Sequence of PROP1 (Homo sapiens, UniProt O75360 56-141, R99H) (O75360 56-141 R99H): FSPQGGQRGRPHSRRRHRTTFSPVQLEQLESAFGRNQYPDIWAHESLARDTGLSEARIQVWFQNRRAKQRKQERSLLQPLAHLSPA

Row | Sequence | binding signal [1] | binding signal [2] | binding signal [3] | binding signal [4] | binding signal [5] | binding signal [6] | binding signal [7]
1 | TCCTTCGA | 9.75 upbm affinity estimate (log intensity, higher = more binding, comparable within an allelic series) | 9.66 upbm affinity estimate (log intensity, higher = more binding, comparable within an allelic series) | 9.72 upbm affinity estimate (log intensity, higher = more binding, comparable within an allelic series) | 9.84 upbm affinity estimate (log intensity, higher = more binding, comparable within an allelic series) |  |  | 
2 | CCTAGACG | 9.79 upbm affinity estimate (log intensity, higher = more binding, comparable within an allelic series) | 9.86 upbm affinity estimate (log intensity, higher = more binding, comparable within an allelic series) | 9.81 upbm affinity estimate (log intensity, higher = more binding, comparable within an allelic series) | 9.82 upbm affinity estimate (log intensity, higher = more binding, comparable within an allelic series) |  |  | 
3 | ATCTTTAA | 11.4 upbm affinity estimate (log intensity, higher = more binding, comparable within an allelic series) | 11.3 upbm affinity estimate (log intensity, higher = more binding, comparable within an allelic series) | 11.4 upbm affinity estimate (log intensity, higher = more binding, comparable within an allelic series) |  |  |  | 
4 | ATCTACTA | 11 upbm affinity estimate (log intensity, higher = more binding, comparable within an allelic series) | 10.7 upbm affinity estimate (log intensity, higher = more binding, comparable within an allelic series) | 10.8 upbm affinity estimate (log intensity, higher = more binding, comparable within an allelic series) |  |  |  | 
5 | AGCCGACC | 9.56 upbm affinity estimate (log intensity, higher = more binding, comparable within an allelic series) | 9.71 upbm affinity estimate (log intensity, higher = more binding, comparable within an allelic series) | 9.61 upbm affinity estimate (log intensity, higher = more binding, comparable within an allelic series) | 9.74 upbm affinity estimate (log intensity, higher = more binding, comparable within an allelic series) |  |  | 
6 | CGTAAAGA | 11.1 upbm affinity estimate (log intensity, higher = more binding, comparable within an allelic series) | 11.2 upbm affinity estimate (log intensity, higher = more binding, comparable within an allelic series) | 11.2 upbm affinity estimate (log intensity, higher = more binding, comparable within an allelic series) |  |  |  | 
7 | CACTAATA | 11.3 upbm affinity estimate (log intensity, higher = more binding, comparable within an allelic series) | 11.4 upbm affinity estimate (log intensity, higher = more binding, comparable within an allelic series) | 11.4 upbm affinity estimate (log intensity, higher = more binding, comparable within an allelic series) |  |  |  | 
8 | ATGAACTA | 10.9 upbm affinity estimate (log intensity, higher = more binding, comparable within an allelic series) | 10.9 upbm affinity estimate (log intensity, higher = more binding, comparable within an allelic series) | 10.9 upbm affinity estimate (log intensity, higher = more binding, comparable within an allelic series) |  |  |  | 
9 | ATAATAAC | 12 upbm affinity estimate (log intensity, higher = more binding, comparable within an allelic series) | 12 upbm affinity estimate (log intensity, higher = more binding, comparable within an allelic series) | 12 upbm affinity estimate (log intensity, higher = more binding, comparable within an allelic series) | 10.7 upbm affinity estimate (log intensity, higher = more binding, comparable within an allelic series) |  |  | 
10 | CTGCATAA | 11.2 upbm affinity estimate (log intensity, higher = more binding, comparable within an allelic series) | 11.1 upbm affinity estimate (log intensity, higher = more binding, comparable within an allelic series) | 11.2 upbm affinity estimate (log intensity, higher = more binding, comparable within an allelic series) |  |  |  | 
11 | CATTTAGA | 11.1 upbm affinity estimate (log intensity, higher = more binding, comparable within an allelic series) | 11.1 upbm affinity estimate (log intensity, higher = more binding, comparable within an allelic series) | 11.3 upbm affinity estimate (log intensity, higher = more binding, comparable within an allelic series) |  |  |  | 
12 | ACTTTACG | 11.5 upbm affinity estimate (log intensity, higher = more binding, comparable within an allelic series) | 11.7 upbm affinity estimate (log intensity, higher = more binding, comparable within an allelic series) | 11.5 upbm affinity estimate (log intensity, higher = more binding, comparable within an allelic series) |  |  |  | 
13 | CTCACCAG | 9.79 upbm affinity estimate (log intensity, higher = more binding, comparable within an allelic series) | 9.75 upbm affinity estimate (log intensity, higher = more binding, comparable within an allelic series) | 9.75 upbm affinity estimate (log intensity, higher = more binding, comparable within an allelic series) | 9.9 upbm affinity estimate (log intensity, higher = more binding, comparable within an allelic series) |  |  | 
14 | AGGACGTG | 9.73 upbm affinity estimate (log intensity, higher = more binding, comparable within an allelic series) | 9.75 upbm affinity estimate (log intensity, higher = more binding, comparable within an allelic series) | 9.75 upbm affinity estimate (log intensity, higher = more binding, comparable within an allelic series) | 9.71 upbm affinity estimate (log intensity, higher = more binding, comparable within an allelic series) |  |  | 
15 | CGGGAGCC | 9.62 upbm affinity estimate (log intensity, higher = more binding, comparable within an allelic series) | 9.73 upbm affinity estimate (log intensity, higher = more binding, comparable within an allelic series) | 9.62 upbm affinity estimate (log intensity, higher = more binding, comparable within an allelic series) | 9.69 upbm affinity estimate (log intensity, higher = more binding, comparable within an allelic series) | 6.62 upbm affinity estimate (log intensity, higher = more binding, comparable within an allelic series) | 6.7 upbm affinity estimate (log intensity, higher = more binding, comparable within an allelic series) | 6.53 upbm affinity estimate (log intensity, higher = more binding, comparable within an allelic series)
